# Reference: article PMC5540273 (PLoS ONE, 2017)
# Where two headings read alike, the source gives them in different places.
# Assays:
# Conditions in all cases: n = 1
# [1] = system: PKN1
# [2] = system: PKN2
# [3] = system: PLK1
# [4] = system: PLK2
# [5] = system: PLK3
# [6] = system: PLK4
# [7] = system: PRKCD
# [8] = system: PRKCE
# [9] = system: PRKCH
# [10] = system: PRKCI
# [11] = system: PRKCQ
# [12] = system: PRKD1
# [13] = system: PRKD2
# [14] = system: PRKD3
# [15] = system: PRKG1
# [16] = system: PRKG2
# [17] = system: T1, PRKR
# T1 construct: gene EIF2AK2
# [18] = system: PRKX
# [19] = system: PRP4
# [20] = system: T2, PYK2
# T2 construct: gene PTK2B
# [21] = concentration: 1 μM, replicates: in singlicate
# 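Note: KINOMEscan kinase panel screen.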
smiles,measurement,setting,value
Cc1ccc(NC(=O)Nc2cccc(C(F)(F)F)c2)cc1 [GSK955403],%Inh,[1]; 1 µM,16%
same,%Inh,[2]; 1 µM,0%
same,%Inh,[3]; 1 µM,0%
same,%Inh,[4]; 1 µM,0%
same,%Inh,[5]; 1 µM,0%
same,%Inh,[6]; 1 µM,9%
same,%Inh,[7]; 1 µM,8%
same,%Inh,[8]; 1 µM,0%
same,%Inh,[9]; 1 µM,0%
same,%Inh,[10]; 1 µM,11%
same,%Inh,[11]; 1 µM,24%
same,%Inh,[12]; 1 µM,18%
same,%Inh,[13]; 1 µM,0%
same,%Inh,[14]; 1 µM,1%
same,%Inh,[15]; 1 µM,19%
same,%Inh,[16]; 1 µM,0%
same,%Inh,[17]; 1 µM,13%
same,%Inh,[18]; 1 µM,1%
same,%Inh,[19]; 1 µM,10%
same,%Inh,[20]; 1 µM,0%
CCn1c(-c2cccnc2O)nc2cnccc21 [SB-736715],%Inh,[1]; [21],0%
same,%Inh,[2]; [21],0%
same,%Inh,[3]; [21],0%
same,%Inh,[4]; [21],0%
same,%Inh,[5]; [21],0%
same,%Inh,[6]; [21],0%
same,%Inh,[7]; [21],2%
same,%Inh,[8]; [21],3%
same,%Inh,[9]; [21],0%
same,%Inh,[10]; [21],0%
same,%Inh,[11]; [21],0%
same,%Inh,[12]; [21],0%
same,%Inh,[13]; [21],0%
same,%Inh,[14]; [21],0%
same,%Inh,[15]; [21],0%
same,%Inh,[16]; [21],0%
same,%Inh,[17]; [21],0%
same,%Inh,[18]; [21],0%
same,%Inh,[19]; [21],0%
same,%Inh,[20]; [21],0%
O=C(Nc1n[nH]c2cc(-c3cccc(F)c3F)ccc12)C1CC1 [SB-733894],%Inh,[1]; [21],39%
same,%Inh,[2]; [21],6%
same,%Inh,[3]; [21],0%
same,%Inh,[4]; [21],26%
same,%Inh,[5]; [21],13%
same,%Inh,[6]; [21],22%
same,%Inh,[7]; [21],7%
same,%Inh,[8]; [21],0%
same,%Inh,[9]; [21],0%
same,%Inh,[10]; [21],21%
same,%Inh,[11]; [21],19%
same,%Inh,[12]; [21],0%
same,%Inh,[13]; [21],0%
same,%Inh,[14]; [21],0%
same,%Inh,[15]; [21],0%
same,%Inh,[16]; [21],0%
same,%Inh,[17]; [21],3%
same,%Inh,[18]; [21],0%
same,%Inh,[19]; [21],4%
same,%Inh,[20]; [21],0%
COc1cc2nccc(Nc3ccc(NC(=O)c4ccc(C)cc4)c(O)c3)c2cc1OC.Cl [GW440132],%Inh,[1]; [21],0%
same,%Inh,[2]; [21],0%
same,%Inh,[3]; [21],0%
same,%Inh,[4]; [21],0%
same,%Inh,[5]; [21],0%
same,%Inh,[6]; [21],13%
same,%Inh,[7]; [21],24%
same,%Inh,[8]; [21],0%
same,%Inh,[9]; [21],17%
same,%Inh,[10]; [21],12%
same,%Inh,[11]; [21],16%
same,%Inh,[12]; [21],0%
same,%Inh,[13]; [21],0%
same,%Inh,[14]; [21],0%
same,%Inh,[15]; [21],0%
same,%Inh,[16]; [21],0%
same,%Inh,[17]; [21],0%
same,%Inh,[18]; [21],18%
same,%Inh,[19]; [21],2%
same,%Inh,[20]; [21],12%
Cl.c1ccc(-c2n[nH]cc2-c2ccnc(-c3ccc(CN4CCOCC4)cc3)c2)nc1 [GW776245],%Inh,[1]; [21],0%
same,%Inh,[2]; [21],0%
same,%Inh,[3]; [21],17%
same,%Inh,[4]; [21],0%
same,%Inh,[5]; [21],4%
same,%Inh,[6]; [21],0%
same,%Inh,[7]; [21],11%
same,%Inh,[8]; [21],0%
same,%Inh,[9]; [21],0%
same,%Inh,[10]; [21],48%
same,%Inh,[11]; [21],0%
same,%Inh,[12]; [21],62%
same,%Inh,[13]; [21],44%
same,%Inh,[14]; [21],28%
same,%Inh,[15]; [21],0%
same,%Inh,[16]; [21],16%
same,%Inh,[17]; [21],0%
same,%Inh,[18]; [21],0%
same,%Inh,[19]; [21],0%
same,%Inh,[20]; [21],14%
Cc1ccc(-c2cc(-c3c[nH]nc3-c3ccccn3)ccn2)cc1 [GW684088],%Inh,[1]; [21],0%
same,%Inh,[2]; [21],0%
same,%Inh,[3]; [21],0%
same,%Inh,[4]; [21],0%
same,%Inh,[5]; [21],0%
same,%Inh,[6]; [21],0%
same,%Inh,[7]; [21],0%
same,%Inh,[8]; [21],16%
same,%Inh,[9]; [21],0%
same,%Inh,[10]; [21],12%
same,%Inh,[11]; [21],1%
same,%Inh,[12]; [21],68%
same,%Inh,[13]; [21],62%
same,%Inh,[14]; [21],69%
same,%Inh,[15]; [21],0%
same,%Inh,[16]; [21],16%
same,%Inh,[17]; [21],24%
same,%Inh,[18]; [21],21%
same,%Inh,[19]; [21],27%
same,%Inh,[20]; [21],16%
Cn1cncc1-c1ccc2ncnc(Nc3ccc(OCc4ccccc4)cc3)c2c1 [GW320571],%Inh,[1]; [21],1%
same,%Inh,[2]; [21],0%
same,%Inh,[3]; [21],9%
same,%Inh,[4]; [21],0%
same,%Inh,[5]; [21],0%
same,%Inh,[6]; [21],0%
same,%Inh,[7]; [21],0%
same,%Inh,[8]; [21],14%
same,%Inh,[9]; [21],14%
same,%Inh,[10]; [21],32%
same,%Inh,[11]; [21],16%
same,%Inh,[12]; [21],26%
same,%Inh,[13]; [21],5%
same,%Inh,[14]; [21],15%
same,%Inh,[15]; [21],26%
same,%Inh,[16]; [21],0%
same,%Inh,[17]; [21],0%
same,%Inh,[18]; [21],4%
same,%Inh,[19]; [21],0%
same,%Inh,[20]; [21],34%
CC(C)(C)c1ccc(C(=O)Nc2cn3cc(Cl)ccc3n2)cc1,%Inh,[1]; [21],0%
same,%Inh,[2]; [21],1%
same,%Inh,[3]; [21],13%
same,%Inh,[4]; [21],0%
same,%Inh,[5]; [21],1%
same,%Inh,[6]; [21],0%
same,%Inh,[7]; [21],4%
same,%Inh,[8]; [21],13%
same,%Inh,[9]; [21],2%
same,%Inh,[10]; [21],100%
same,%Inh,[11]; [21],18%
same,%Inh,[12]; [21],0%
same,%Inh,[13]; [21],0%
same,%Inh,[14]; [21],0%
same,%Inh,[15]; [21],0%
same,%Inh,[16]; [21],0%
same,%Inh,[17]; [21],0%
same,%Inh,[18]; [21],0%
same,%Inh,[19]; [21],0%
same,%Inh,[20]; [21],96.6%
O=c1cc(N2CCOCC2)nc2n(Cc3cccc(Cl)c3Cl)ccn12 [GSK2286295],%Inh,[1]; [21],0%
same,%Inh,[2]; [21],0%
same,%Inh,[3]; [21],10%
same,%Inh,[4]; [21],0%
same,%Inh,[5]; [21],0%
same,%Inh,[6]; [21],0%
same,%Inh,[7]; [21],0%
same,%Inh,[8]; [21],0%
same,%Inh,[9]; [21],20%
same,%Inh,[10]; [21],48%
same,%Inh,[11]; [21],14%
same,%Inh,[12]; [21],0%
same,%Inh,[13]; [21],20%
same,%Inh,[14]; [21],0%
same,%Inh,[15]; [21],0%
same,%Inh,[16]; [21],0%
same,%Inh,[17]; [21],0%
same,%Inh,[18]; [21],0%
same,%Inh,[19]; [21],0%
same,%Inh,[20]; [21],0%
COc1cccc(NC(=O)NC2CCN(c3ccnc(Nc4ccc(F)cc4)n3)C2)c1 (centres unmarked) [GSK1379721],%Inh,[1]; [21],8%
same,%Inh,[2]; [21],0%
same,%Inh,[3]; [21],7%
same,%Inh,[4]; [21],0%
same,%Inh,[5]; [21],7%
same,%Inh,[6]; [21],3%
same,%Inh,[7]; [21],0%
same,%Inh,[8]; [21],14%
same,%Inh,[9]; [21],0%
same,%Inh,[10]; [21],4%
same,%Inh,[11]; [21],3%
same,%Inh,[12]; [21],0%
same,%Inh,[13]; [21],0%
same,%Inh,[14]; [21],19%
same,%Inh,[15]; [21],0%
same,%Inh,[16]; [21],0%
same,%Inh,[17]; [21],1%
same,%Inh,[18]; [21],21%
same,%Inh,[19]; [21],47%
same,%Inh,[20]; [21],0%
